# PubChem BioAssay AID2685 (National Center for Advancing Translational Sciences (NCATS), 2010)
# Among all 320,000 compounds or so, about 2,100 (0.66%) were called active. About 53% were inconclusive and are not listed. Calls follow the shape of the dose curve; as a rule, active = well fitted inhibition curve with a large enough effect in the signal ratio, with a control signal flat (not every such curve was filed as active); inconclusive = small, poorly fitted or top-dose-only effect, or effect the other way, or a change in a side signal; inactive = flat fitted curve, though single readings scatter; the % refers to the signal ratio. The list comes from a sample in which actives are over-represented; it also holds similar structures and randomly drawn compounds.
# Experiment: qHTS Assay for Lipid Storage Modulators in Drosophila S3 Cells;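 as to cell number change: cells counted by Cell Tracker Red CMTPX staining in the red channel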; as to lipid storage change, negative = inhibition: % is scaled to controls: 0 for no effect and ±100 for the full control effect
# Settings: BODIPY lipid droplet fluorescence, 18-24 h, cells fed with added oleic acid; cell number change: measured here: cell count max response; series mostly up to 46.1 µM; lipid storage change, negative = inhibition: at the top concentration
# Summary of the method: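 Drosophila S3 cells loaded with oleic acid (400 uM, as added) and compounds at several concentrations; lipid droplets imaged by 488-nm laser-scanning cytometry, 500–530 nm intensity and object ratio to cell channel. Percent activity normalized to 20 uM Triacsin C.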
# Potency is read from the fitted curve at half-maximal effect.
Compound,"lipid storage change, negative = inhibition",cell number change [%],outcome,Potency
COc1ccc(CCN(C)C(=O)C(CCSC)NC(=O)c2ccco2)cc1OC (configuration not stated),–,-10.8,–,2.31 µM (active)
COc1ccc(C=O)cc1Oc1nc(Cl)ncc1F,21.6% (inactive),5.61,–,–
O=C(COC(=O)c1c2c(nc3ccccc13)CCCC2)c1cccs1,-22.3% (inactive),9.93,–,–
COc1cc(C(C)=O)ccc1COc1ccc(C(=O)OC(C)C(=O)NC(N)=O)cc1OC (configuration not stated),6.34% (inactive),7.94,–,–
COc1ccc(C2CC(c3cccs3)=NN2C(=O)COC(=O)C2CCCCC2)cc1OC (configuration not stated),–,–,inactive,–
CCOC(=O)c1sc(NC(=O)c2cccs2)nc1C,–,7.32,inactive,–
COc1ccc(NC(=O)c2cccc([N+](=O)[O-])c2)cc1,-3.42% (inactive),0.213,–,–
COc1ccccc1-n1c(SCC(=O)Nc2nnc(C)s2)nc2c(c1=O)SCC2,0.949% (inactive),4.2,–,–
O=C(O)CCn1c2ccccc2c2nc3ccccc3nc21,–,-11.8,inactive,–
O=C(CCCCCNC(=O)c1ccccc1)N/N=C/c1ccccc1O,–,-19.4,–,9.2 µM (active)
Cc1nn(-c2ccc(N3CCOCC3)nn2)c(C)c1CCC(=O)NCc1ccc(F)cc1,10% (inactive),2.75,–,–
COc1ccc(-c2csc(NC(=O)CN3C(=O)C4CCCCC4C3=O)n2)c(OC)c1 (configuration not stated),-15.1% (inactive),-28.9,–,–
O=C1NC(=S)N/C1=C\c1ccccc1OCc1ccc(C(=O)O)cc1,-4.41% (inactive),-1.56,–,–
C=C(C)Cn1c(CCNC(=O)c2ccco2)nc2ccccc21,–,15.2,–,0.517 µM (active)
CCCCC[C@H]1CN(CCc2ccccc2)C(=O)[C@@H]1CC(=O)NCc1ccc(OC)cc1,-6.03% (inactive),-13.8,–,–
Cc1cc(C(=O)Nc2ccccc2C(=O)O)ccc1NC(=O)COc1cccc([N+](=O)[O-])c1,–,6.05,inactive,–
CC(=O)Nc1ccc(S(=O)(=O)NCCc2ccccc2)cc1,–,-18.3,inactive,–
O=C(N/N=C/c1ccccc1C(=O)O)c1cccc(S(=O)(=O)N2CCOCC2)c1,4.8% (inactive),10.2,–,–
CC12C(=O)N(NC(=O)c3ccncc3)C(=O)C1C1C=CC2C1 (configuration not stated),9.21% (inactive),6.42,–,–
COCCCn1c(C(=O)N2CCOCC2)cc2c(=O)n3ccccc3nc21,-8.57% (inactive),17.7,–,–

Compound,"lipid storage change, negative = inhibition",cell number change [%],outcome,Potency
COc1ccccc1C1=Nn2c(COc3ccccc3)nnc2SC1,8.35% (inactive),23.6,–,–
Cc1cccc(NC(=O)c2ccc3c(=O)n(CC4CCCO4)c(=S)[nH]c3c2)c1 (configuration not stated),–,0.855,–,2.91 µM (active)
Cc1cc(NC(=O)c2cc([N+](=O)[O-])cc([N+](=O)[O-])c2)no1,-20.4% (inactive),2.37,–,–
COc1ccc(/C(O)=C2/C(=O)C(=O)N(CCCN(C)C)C2c2ccccc2)cc1Cl (configuration not stated),–,2.04,–,13 µM (active)
COc1ccccc1CNc1ncc(-c2ccc(F)cc2)n1C,-18.1% (inactive),-1.58,–,–
COc1ccccc1/C=C/C(=O)NCc1cccnc1,11.8% (inactive),-13.8,–,–
CNc1oc(-c2ccc(F)cc2)nc1S(=O)(=O)c1ccccc1,–,11.1,inactive,–
O=C(c1ccccc1C(=O)N1CCN(c2ccc(F)cc2)CC1)N1CCN(c2ccc(F)cc2)CC1,–,-27,–,2.59 µM (active)
COCCCNC(=O)c1cc(OC)c(OC)c(OC)c1,–,-1.92,–,16.4 µM (active)
O=C(CCN1C(=O)/C(=C\c2ccccc2)SC1=S)N1CCCCC1,-17.1% (inactive),9.57,–,–
Cc1cc(C)nc(N2CCC(C(=O)NC3CC3)CC2)n1,–,11.7,–,0.58 µM (active)
Cc1nn(Cc2ccccc2Cl)c(C)c1NC(=O)CCCn1nc(C)c([N+](=O)[O-])c1C,8.88% (inactive),-4.35,–,–
Cc1ccc(-c2cc(C(F)(F)F)n3ncc(C(=O)NCc4ccco4)c3n2)cc1,-6.97% (inactive),-26.7,–,–
Clc1ccc(OCc2cn3cccnc3n2)c2ncccc12,–,–,inactive,–
O=C1NC(=S)N/C1=C\c1ccc(N2CCOCC2)cc1,-7.79% (inactive),–,–,–
COCCn1c(=S)[nH]c2cc(C(=O)NCCc3ccccc3)ccc2c1=O,–,-6.13,–,2.31 µM (active)
CCCNc1c(NS(=O)(=O)c2ccc3c(c2)CCCC3)c(=O)oc2ccccc12,13.3% (inactive),-4.72,–,–
COc1cc(NC(=O)c2ccc([N+](=O)[O-])o2)ccc1NC(=O)c1ccco1,–,-26.2,–,8.2 µM (active)
Cc1cc(C)cc(NC(=O)c2ccc([N+](=O)[O-])o2)c1,-20.6% (inactive),-11.8,–,–
CC(=O)c1ccc(NC2OC(CO)C(O)C(O)C2O)cc1 (configuration not stated),–,-9.97,–,32.6 µM (active)

Compound,"lipid storage change, negative = inhibition",cell number change [%],outcome,Potency
COC(=O)Cn1c(C(F)(F)F)nc2ccccc21,-1.69% (inactive),-24.1,–,–
Cc1cc(C)nc(/N=C(\NC(=O)C(C)(C)C)Nc2ccccc2)n1,16.5% (inactive),7.69,–,–
CCc1c(C(C)S(=O)(=O)c2ccc(C)cc2)[nH]c(=O)n1-c1ccc(C)cc1 (configuration not stated),–,-0.34,–,29.1 µM (active)
O=C(CCCC(=O)c1ccccc1)NCCc1ccccc1F,2.38% (inactive),22,–,–
CC(=O)N1N=C(c2ccccc2)OC12CCCC2,1.79% (inactive),3.13,–,–
Cc1ccc(C(=O)NC(Cc2c[nH]c3ccccc23)C(=O)O)cc1 (configuration not stated),–,8.72,–,16.4 µM (active)
COC(=O)CNC(=O)c1cc(OC)cc(OC)c1,0.076% (inactive),7,–,–
COc1ccc(Cl)cc1NC(=O)CCNC(=O)OCc1ccccc1,–,-13.6,–,7.31 µM (active)
CCCSc1ccc(-c2nn(-c3ccccc3)cc2/C=C(/C#N)C(=O)N2CCOCC2)cc1,–,-5,inactive,–
CC(C)CN1CCN(Cc2cccn2-c2ccc(Cl)cn2)CC1CCO (configuration not stated),5.56% (inactive),10.5,–,–
Cc1ccc(CNC(=O)Cc2nc3nc(C)cc(C)n3n2)cc1,-1.12% (inactive),1.61,–,–
CCC(C)C(NC(=O)c1ccc(Cl)cc1)C(=O)O (configuration not stated),4.26% (inactive),-1.98,–,–
Cc1ccc(CNC(=O)COC(=O)c2ccc(S(=O)(=O)NCc3ccco3)cc2)cc1,14.5% (inactive),-0.995,–,–
CCNC(=O)n1nccc1C(C)Oc1ccccc1 (configuration not stated),7.19% (inactive),17.8,–,–
CC(C)(C)OC(=O)[C@H](Cc1ccccc1)NC(=O)c1[nH]cnc1C(=O)Nc1ccc(Cl)cc1,-47.5% (inactive),-19.3,–,–
Cc1cc(C)cc(NC(=O)CSc2ncc(S(=O)(=O)c3ccccc3)c(=O)[nH]2)c1,6.14% (inactive),4.62,–,–
CCCCCN=CC1=C(O)CC(c2ccccc2)CC1=O (configuration not stated),-7.93% (inactive),-15.5,–,–
CCOc1ccc(NC(=O)c2cc(S(=O)(=O)N3CCOCC3)cs2)cc1,-20% (inactive),-10.9,–,–
COc1cc(C(=O)OCC(=O)N2CCCCC2C)cc(NC(=O)c2cccs2)c1OC (configuration not stated),2.46% (inactive),7.36,–,–
O=C(Cc1cccc2ccccc12)Nc1ccc(N2CCOCC2)cc1,-10.4% (inactive),-1.09,–,–
